High-throughput results: PubChem BioAssay, National Center for Advancing Translational Sciences (NCATS)
Rows were chosen to be rich in hits. Some 3.1% of all compounds tested hit in one or more screens of this group.
TRb SRC2 PPI = qHTS for Inhibitors of the Interaction of Thyroid Hormone Receptor and Steroid Receptor Coregulator 2 | Potency, µM (titrated, usually from 106 µM), most hits filed as inhibitors | AID 1469, 2008 | TRbeta-SRC2 peptide binding, fluorescence polarization; receptor liganded with 1 µM T3 | Thyroid hormone receptor beta (Homo sapiens), P10828 | 280,000 compounds, 0.065% hits; further: nearly all actives have a fitted effect of over 50% in size
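Fluorescence polarization of 20 nM Texas Red SRC2 peptide with 0.6 uM human TRb ligand-binding domain, in Tris buffer with 1uM T3 and 5% DMSO. Incubated 5 hr ambient; normalized to unbound and bound controls.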
Tau fibril ThT = qHTS for Inhibitors of Tau Fibril Formation, Thioflavin T Binding; AID 1460, 2008; Potency, µM (highest dose often 57.4 µM), hits mostly inhibitors; recombinant tau K18 P301L, heparin-induced fibrillization, ThT fluorescence; Microtubule-associated protein tau (Homo sapiens), P10636; 270,000 compounds, 2.1% hits; further: nearly all actives have a fitted effect of over 55% in size
Target sequence (P10636 561-689 P618L limits assumed): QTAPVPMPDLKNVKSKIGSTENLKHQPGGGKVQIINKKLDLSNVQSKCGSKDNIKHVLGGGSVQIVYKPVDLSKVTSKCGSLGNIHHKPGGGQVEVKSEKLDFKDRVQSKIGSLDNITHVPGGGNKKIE
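Recombinant human tau K18 fragment […] carrying P301L, 15 uM unlabeled plus 0.24 uM Alexa 594-labeled, was fibrillized with 20 uM heparin in 100 mM sodium acetate pH 7 for 6 hr at 37 C; 30 uM ThT fluorescence read after 1 hr.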
Tau fluor counter = Counterscreen qHTS for Inhibitors of Tau Fibril Formation, Fluorescence Polarization; 280,000 compounds, 0.93% hits; AID 1463, 2008; tau K18 P301L Alexa594 fluorescence, heparin fibrillization; Potency, µM (doses to about 57.7 µM); further: nearly all actives have a fitted effect of over 55% in size
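Human tau K18 P301L (15 uM unlabeled, 0.24 uM Alexa 594-labeled) in 100 mM sodium acetate pH 7 with 20 uM heparin, 6 hr at 37 C. ThT 30 uM added, 1 hr ambient; Alexa 594 FP and total fluorescence read at 555/632 nm.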
TR SRC2 fluor cs = Total Fluorescence Counterscreen for Inhibitors of the Interaction of Thyroid Hormone Receptor and Steroid Receptor Coregulator 2; TRb/SRC2 Texas Red total fluorescence interference; Potency, µM (titrated, usually from 106 µM); 280,000 compounds, 0.29% hits; active means well fitted curve in either direction with a large enough effect; inconclusive means small, poorly fitted or top-dose-only effect
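Human TRβ ligand-binding domain (0.6 uM) and Texas Red SRC2 peptide (20 nM) in Tris buffer with 1 uM T3 and 5% DMSO were incubated with pinned compound for 5 hr at ambient temperature. Total fluorescence was computed as S + 2P (555/632 nm).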
Tau FP inhib = qHTS for Inhibitors of Tau Fibril Formation, Fluorescence Polarization. Microtubule-associated protein tau (Homo sapiens), P10636. K18 P301L tau heparin fibrillization, Alexa594 FP, 6 h. Potency, µM (titrated, usually from 57.7 µM), most hits filed as inhibitors. 280,000 compounds, 0.39% hits. AID 1468, 2008; further: nearly all actives have a fitted effect of over 55% in size
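FP of Alexa 594-tau after heparin (20 uM) induction. Substrate: human K18 P301L, 15 uM unlabeled, 0.24 uM labeled. Buffer 100 mM sodium acetate pH 7. 6 hr, 37 C.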
Each line names hits and unclear results; the compound was inactive in the other large screens; [ ] = another dose, or the depositor's remark. Unless noted, the call rests on the fitted dose curve; in most records, active means well fitted curve in the direction sought with a large enough effect; inconclusive means small, poorly fitted or top-dose-only effect, or another doubt; inactive means no such curve, though single readings can be large; an effect the other way counts as inactive or inconclusive.

COc1cc(/C=C(\C#N)C(=O)c2c(C)[nH]c3ccccc23)cc(OC)c1OC	none
Cc1ccc(NS(=O)(=O)c2c(C)nc3sccn3c2=O)c(Cl)c1	none
COc1cc(OC)c(C(=O)/C=C/c2ccccc2)c(O)c1O	Tau fibril ThT 13µM
Cc1ccc(NC(=O)C(C)Sc2nc(=O)cc(N)n2-c2cccc(C)c2)cc1 (stereo unspecified)	none
Cc1ccc(N=Nc2c(N)[nH]n3c(=O)cc(-c4ccccc4)nc23)cc1	Tau fibril ThT 3.2µM, Tau fluor counter inconclusive
Oc1c(Cl)cc(Cl)cc1Sc1cc(Cl)cc(Cl)c1O	TRb SRC2 PPI inconclusive, Tau fibril ThT 14µM, Tau fluor counter inconclusive, TR SRC2 fluor cs inconclusive
OC(c1ccccc1)c1nccc2ccccc12 (stereo unspecified)	none
CCOC(=O)Cc1csc(NC(=O)c2cccnc2)n1	none
CC1CCN(C(c2ccc(N(C)C)cc2)c2nnnn2C(C)(C)C)CC1 (stereo unspecified)	Tau fibril ThT 10µM, Tau fluor counter inconclusive
Cc1cc2cc(C=C(C#N)C#N)c(Cl)nc2cc1C	Tau fibril ThT 3.2µM, Tau FP inhib inconclusive
Oc1c(C=C2N=c3ccccc3=N2)sc(=S)n1C1CCCCC1	none
C=CS(=O)(=O)c1sc(Cl)c(N2CCOCC2)c1[N+](=O)[O-]	Tau fibril ThT 3.5µM, Tau fluor counter inconclusive
O=c1[nH]nc(CNc2ccc(O)cc2)c2ccccc12	TRb SRC2 PPI 28.2µM, Tau fibril ThT 31.6µM, Tau fluor counter inconclusive, TR SRC2 fluor cs 44.7µM[fluorescent], Tau FP inhib inconclusive
O=C(Cc1cccs1)NC1C(=O)N2C(C(=O)[O-])=C(C[n+]3ccccc3)CSC12 (stereo unspecified)	Tau fibril ThT 16µM, Tau FP inhib inconclusive
CCCN1C(=O)C2(c3ccccc31)c1c(oc3ccc(F)cc3c1=O)C(=O)N2CCCOC(C)C (stereo unspecified)	TRb SRC2 PPI inconclusive, TR SRC2 fluor cs 3.5µM[quencher]
CCOC(=O)c1ccc(NC(=O)Cn2c3ncccc3c(=O)n2-c2ccc(C)c(C)c2)cc1	Tau fluor counter inconclusive, Tau FP inhib inconclusive
CCC(=O)O[C@H]1C(O[C@@H]2C(C)[C@H](O[C@H]3C[C@@](C)(OC)C(O)C(C)O3)C(C)C(=O)OC(CC)[C@@](C)(O)C(O)[C@H](C)C(=O)C(C)C[C@]2(C)O)OC(C)CC1N(C)C (stereo partly specified)	Tau fibril ThT inconclusive, Tau fluor counter inconclusive
CCc1cc(C(=O)O)c(NC(=O)/C=C/c2ccc(OC)cc2)s1	Tau fibril ThT 13µM, Tau fluor counter inconclusive
CCc1ccc(NC(=O)c2ccc3nc(N)sc3c2)cc1	Tau fibril ThT inconclusive, Tau fluor counter inconclusive, Tau FP inhib 25µM
Cc1ccc(NC(c2nnc(-c3ccccc3)o2)c2ccccc2F)c([N+](=O)[O-])c1 (stereo unspecified)	Tau fibril ThT inconclusive, TR SRC2 fluor cs 251µM[quencher]
CCc1cc2c(cc3c(=O)n(CC(=O)NCCc4ccccc4)ncn32)s1	Tau fibril ThT inconclusive
N#CCOC(=O)C1CSC2(c3ccc(Br)cc3)CCC(=O)N12 (stereo unspecified)	none
CCCCCC1CCC(=O)O1 (stereo unspecified)	none (no result: Tau fibril ThT, Tau fluor counter, Tau FP inhib)
COc1cc(/C=C2\SC(=S)N(Nc3ccccc3)C2=O)ccc1O	Tau fibril ThT 11µM, Tau fluor counter 28µM[quencher]
COCCn1nnnc1C(c1cc2cc(C)ccc2[nH]c1=O)N1CCc2ccccc21 (stereo unspecified)	Tau fibril ThT 28.2µM, Tau fluor counter inconclusive, Tau FP inhib inconclusive
Cc1ccc(S(=O)(=O)c2nnn3c2nc(Nc2ccc(C(C)C)cc2)c2sccc23)cc1C	Tau fluor counter inconclusive, Tau FP inhib 13µM
CCOc1cc(Br)cc(C2NC(=O)c3c(sc4c3CCN(C)C4)N2)c1O (stereo unspecified)	Tau fibril ThT 15.8µM
COc1ccc(C2=C(Nc3ccc(C)cc3)c3ccccc3C2=O)cc1	none
